Data from PubChem BioAssay AID1159580 (chemical genetic matrix, 2015).
The campaign covered roughly 5,500 compounds. About 2,000 (36%) were called active. About 18% were inconclusive and are not listed. Rule as the data show it: active = normalized growth mostly below about 0.91 (no sharp cut-off); inconclusive = no clear call, values can overlap the other calls; inactive = mostly above about 0.92. The list shows a part of the results.

Test: chemical genetic growth profiling, strain panel (AID 1159580);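 also: tested at 20 µM; growth read once vehicle control cultures reached saturation at 30 °C; 1 = growth at the plate median or of vehicle wells; lower values mean less growth of the strain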
Details: S. cerevisiae deletion strains, growth OD

Measured: normalized growth

O=C1N(c2ccccc2)c2ccccc2C1(Cc1ccncc1)Cc1ccncc1
inactive: locus YAL040C, strain CLN3, active compounds read low 1.01 | locus YCL061C, strain MRC1 (second series), active compounds read low 1.01 | locus YDR150W, strain NUM1, active compounds read low 1 | locus YDR363W, strain ESC2, active compounds read low 1.03 | locus YER002W, strain NOP16, active compounds read low 0.988 | locus YJR075W, strain HOC1, active compounds read low 1.02 | locus YMR307W, strain GAS1, active compounds read low 0.997 | locus YNL175C, strain NOP13, active compounds read low 0.996 | locus YNL197C, strain WHI3, active compounds read low 0.997 | locus YNL224C, strain SQS1, active compounds read low 1 | locus YNL322C, strain KRE1, active compounds read low 1.03 | locus YOR083W, strain WHI5 (second series), active compounds read low 1.02 | locus YPL055C, strain LGE1, active compounds read low 1.03 | locus YPL241C, strain CIN2, active compounds read low 0.995

CC1(C)CC2C1CC[C@]1(C)CCC3C(C(=O)O)CC(=O)O[C@@]32C1 (some centres not stated)
inactive: locus YAL021C, strain ccr4, active compounds read low 1.07 | locus YAL026C, strain drs2, active compounds read low 1.07 | locus YAL030W, strain snc1, active compounds read low 1.04 | locus YBL061C, strain skt5, active compounds read low 1.03 | locus YBR009C, strain hhf1, active compounds read low 1.03 | locus YBR023C, strain chs3, active compounds read low 1.02 | locus YBR171W, strain sec66, active compounds read low 1.07 | locus YBR231C, strain swc5, active compounds read low 1.06 | locus YBR279W, strain paf1, active compounds read low 1.01 | locus YCL011C, strain gbp2, active compounds read low 1.03 | locus YCL016C, strain dcc1, active compounds read low 1.06 | locus YCL061C, strain MRC1, active compounds read low 1.03 | locus YCR088W, strain abp1, active compounds read low 1.03 | locus YDL005C, strain med2, active compounds read low 1.04 | locus YDL040C, strain nat1, active compounds read low 1.05 | locus YDR001C, strain nth1, active compounds read low 1.04 | locus YDR069C, strain doa4, active compounds read low 1.06 | locus YDR137W, strain rgp1, active compounds read low 1.04 | locus YDR159W, strain sac3, active compounds read low 1.05 | locus YDR195W, strain ref2 1.06 | locus YDR297W, strain sur2, active compounds read low 1.05 | locus YDR334W, strain swr1, active compounds read low 1.09 | locus YDR392W, strain spt3, active compounds read low 1.14 | locus YEL003W, strain gim4, active compounds read low 1.02 | locus YEL037C, strain rad23, active compounds read low 1.06 | locus YEL061C, strain CIN8 (second series), active compounds read low 1.04 | locus YER015W, strain faa2, active compounds read low 1.02 | locus YER016W, strain bim1, active compounds read low 1.04 | locus YER111C, strain swi4, active compounds read low 1.01 | locus YER155C, strain BEM2 (second series), active compounds read low 1.04 | locus YFR010W, strain ubp6, active compounds read low 1.09 | locus YGL167C, strain pmr1, active compounds read low 1.05 | locus YGL173C, strain kem1, active compounds read low 1.03 | locus YGL227W, strain vid30, active compounds read low 1.02 | locus YGL240W, strain doc1, active compounds read low 1.06 | locus YGL253W, strain hxk2, active compounds read low 1.06 | locus YHR013C, strain ard1, active compounds read low 1.05 | locus YHR027C, strain rpn1, active compounds read low 1.03 | locus YHR030C, strain SLT2, active compounds read low 1 | locus YHR079C, strain IRE1, active compounds read low 1 | locus YHR142W, strain chs7, active compounds read low 1.05 | locus YJL092W, strain hpr5, active compounds read low 1.07 | locus YJL095W, strain BCK1 (second series), active compounds read low 1.04 | locus YJL095W, strain BCK1, active compounds read low 0.99 | locus YJL115W, strain asf1, active compounds read low 1.06 | locus YJL129C, strain trk1, active compounds read low 1.09 | locus YJL154C, strain vps35, active compounds read low 1.05 | locus YJL164C, strain tpk1, active compounds read low 1.02 | locus YJL166W, strain qcr8, active compounds read low 1.05 | locus YJL187C, strain SWE1, active compounds read low 1.03 | locus YJR066W, strain TOR1, active compounds read low 0.942 | locus YKL160W, strain elf1, active compounds read low 1.05 | locus YKR026C, strain gcn3, active compounds read low 1.02 | locus YKR091W, strain srl3, active compounds read low 1.04 | locus YLL001W, strain dnm1, active compounds read low 1.07 | locus YLL026W, active compounds read low 1.01 | locus YLL041C, strain sdh2, active compounds read low 1.01 | locus YLR027C, strain aat2, active compounds read low 1.04 | locus YLR113W, strain HOG1, active compounds read low 0.98 | locus YLR221C, strain rsa3, active compounds read low 1.02 | locus YLR262C, strain YPT6 (second series), active compounds read low 1.07 | locus YLR320W, strain mms22, active compounds read low 1.05 | locus YLR342W, strain FKS1, active compounds read low 1.02 | locus YLR357W, strain rsc2, active compounds read low 1.13 | locus YLR370C, strain arc18, active compounds read low 1.03 | locus YLR384C, strain iki3, active compounds read low 1.01 | locus YML120C, strain ndi1, active compounds read low 1.04 | locus YMR058W, strain fet3, active compounds read low 1.03 | locus YMR125W, strain sto1, active compounds read low 1.06 | locus YMR129W, active compounds read low 1.05 | locus YMR205C, strain PFK2, active compounds read low 1.04 | locus YMR231W, strain pep5, active compounds read low 1.03 | locus YNL071W, strain lat1, active compounds read low 1.04 | locus YNL183C, strain NPR1, active compounds read low 0.931 | locus YNL209W, strain ssb2, active compounds read low 1.01 | locus YNL322C, strain KRE1 (second series), active compounds read low 1.02 | locus YNR049C, strain mso1, active compounds read low 1.05 | locus YOR001W, strain rrp6, active compounds read low 1.06 | locus YOR083W, strain WHI5, active compounds read low 1.08 | locus YOR106W, strain vam3, active compounds read low 1.05 | locus YOR231W, strain MKK1, active compounds read low 0.985 | locus YOR265W, strain rbl2, active compounds read low 1.05 | locus YOR270C, strain vph1, active compounds read low 1.14 | locus YPL051W, strain arl3, active compounds read low 1.03 | locus YPL078C, strain atp4, active compounds read low 1.07 | locus YPL106C, strain sse1, active compounds read low 1.11 | locus YPL240C, strain hsp82, active compounds read low 1.02 | locus YPL256C, strain CLN2, active compounds read low 0.967
active: locus YDR335W, strain msn5, active compounds read low 1.15 [resistant] | locus YLR258W, strain gsy2, active compounds read low 1.1 [resistant] | locus YOR070C, strain gyp1, active compounds read low 1.14 [resistant] | locus YOR080W, strain dia2, active compounds read low 1.1 [resistant] | locus YOR290C, strain snf2, active compounds read low 1.18 [resistant]
